Laboratory results from ChEMBL document CHEMBL4303097 (2020).
In all, about 1,500 compounds were measured (“Inhibition index”: median about 0.17, highest 2% from about 1.3 on). Shown is part of a subset that was picked to be rich in the highest values.

test system: SARS-CoV-2; assay: Inhibition of cell viability relative to arbidol control (inhibition index > 1 indicates higher activity) measured by fluorescence (OD590nm) in Vero E6 cells infected with SARS-CoV-2 (strain BavPat1) at MOI 0.002 after 72hrs; type: functional, Chlorocebus sabaeus, Vero C1008

Compound | Inhibition index
CN(C)CCC(c1ccccc1)c1ccccn1.O=C(O)/C=C\C(=O)O (configuration not stated) [PHENIRAMINE MALEATE] | 0.01395
C#C[C@]1(O)CC[C@H]2[C@@H]3CCC4=CC(=O)CC[C@]4(C)[C@H]3CC[C@@]21C [ETHISTERONE] | 0.1353
CN[C@H](CC(C)C)C(=O)N[C@H]1C(=O)N[C@@H](CC(N)=O)C(=O)N[C@H]2C(=O)N[C@H]3C(=O)N[C@H](C(=O)N[C@H](C(=O)O)c4cc(O)cc(O)c4-c4cc3ccc4O)[C@H](O)c3ccc(c(Cl)c3)Oc3cc2cc(c3O[C@@H]2O[C@H](CO)[C@@H](O)[C@H](O)[C@H]2O[C@H]2C[C@](C)(N)[C@H](O)[C@H](C)O2)Oc2ccc(cc2Cl)[C@H]1O.Cl | 0.05858
CC(COc1ccccc1)NC(C)C(O)c1ccc(O)cc1.Cl (configuration not stated) [ISOXSUPRINE HYDROCHLORIDE] | -0.02068
O=C1CN(/N=C/c2ccc(-c3ccc([N+](=O)[O-])cc3)o2)C(=O)[N-]1.[Na+] [DANTROLENE SODIUM] | 0.3986
CCCCCN(CCCCC)C(=O)C(CCC(=O)[O-])NC(=O)c1ccc(Cl)c(Cl)c1.[Na+] (configuration not stated) [LORGLUMIDE SODIUM] | 0.5123
Clc1ccc(CCC(Cn2ccnc2)Sc2c(Cl)cccc2Cl)cc1.O=[N+]([O-])O (configuration not stated) [BUTOCONAZOLE NITRATE] | -0.1062
C[C@]12CC[C@H]3[C@@H](CCC4=CC(=O)CC[C@@]43C)[C@@H]1CC[C@@H]2C(=O)CO [DESOXYCORTICOSTERONE] | 0.868
CCCC1O[C@@H]2C[C@H]3[C@@H]4CCC5=CC(=O)C=C[C@]5(C)[C@H]4[C@@H](O)C[C@]3(C)[C@]2(C(=O)CO)O1 (some centres not stated) [BUDESONIDE] | 0.726
CCOC(=O)C1=C[C@@H](OC(CC)CC)[C@H](NC(C)=O)[C@@H](N)C1.O=P(O)(O)O [OSELTAMIVIR PHOSPHATE] | -0.01747
O=C(O)Cc1ccccc1Oc1ccc(Cl)cc1Cl [FENCLOFENAC] | 0.3257
CC1(C)S[C@@H]2[C@H](NC(=O)[C@@H](c3ccccc3)S(=O)(=O)O)C(=O)N2[C@H]1C(=O)O.[Na+].[Na+] | 0.4594
CC(=O)OCC(=O)[C@@]12N=C(C)O[C@@H]1C[C@H]1[C@@H]3CCC4=CC(=O)C=C[C@]4(C)[C@H]3[C@@H](O)C[C@@]12C [DEFLAZACORT] | 0.4333
C#C[C@]1(OC(C)=O)CC[C@H]2[C@@H]3CCC4=CC(=NO)CC[C@@H]4[C@H]3CC[C@@]21CC | -0.3327
CC1=C(/C=C/C(C)=C/C=C/C(C)=C\C(=O)O)C(C)(C)CCC1 [ISOTRETINOIN] | 1.484
C=CCOc1ccccc1OCC(O)CNC(C)C.Cl (configuration not stated) [OXPRENOLOL HYDROCHLORIDE] | 1.632
CC(Cc1ccccc1)NCCC(c1ccccc1)c1ccccc1.CC(O)C(=O)O (configuration not stated) | -0.1094
CCCCC(=O)O[C@H]1CC[C@H]2[C@@H]3CCc4cc(O)ccc4[C@H]3CC[C@]12C [ESTRADIOL VALERATE] | -0.4279
COc1cccc(N(C)C(=S)Oc2ccc3c(c2)CCCC3)n1 [LIRANAFTATE] | 0.6869
CCN(CC)CC(=O)Nc1c(C)cccc1C.Cl | -0.01364
CC[C@H](C)C(=O)O[C@H]1C[C@@H](C)C=C2C=C[C@H](C)[C@H](CC[C@@H]3C[C@@H](O)CC(=O)O3)[C@H]21 [LOVASTATIN] | -0.07572
Cc1ccc(C(=O)C(C)CN2CCCCC2)cc1.Cl (configuration not stated) [TOLPERISONE HYDROCHLORIDE] | 1.172
